The nature of assay [1]: antimalarial activity against Dd2 strain (AID 2302;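 active = growth inhibition above 50% at the single 2 µM test dose, taken to imply half-maximal potency below 2 µM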;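 also: 0% = DMSO untreated growth and 100% = chloroquine plus artemisinin killed control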). The settings on record: P. falciparum Dd2 in RBCs, LDH growth readout, 72 h; at 2 µM; stronger effect = higher value.
Assay [2] is described as follows: human hepatoma cell viability loss – ATP luminescence, cytotoxicity control for P. falciparum antimalarial project, primary screen (AID 2303;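 active = inhibition above 50%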;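 also: 0% = DMSO wells and 100% = digitonin-killed cells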). The settings on record: HepG2 viability, 24-48 h, at 10 µM, stronger effect = higher value.
The target of assay [3] is L-lactate dehydrogenase (Plasmodium falciparum (isolate CDC / Honduras)) (UniProt Q27743). The assay can be described thus: PfLDH activity inhibition – cell lysate, 3D7 strain, counter-screen for P. falciparum growth inhibition project (AID 2304).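 Also: 0% = vehicle and 100% = reference inhibitor.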 To be noted: P. falciparum 3D7 crude extract, LDH APAD/NBT absorbance; at 2 µM; stronger effect = higher value. In general terms: Counterscreens check selectivity or assay interference.

Assay [4] can be described thus: inhibition of 3D7 malaria parasite growth – strain 3D7 (AID 2306).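 Also: 0% = DMSO wells and 100% = chloroquine plus artemisinin control wells.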 To be noted: P. falciparum 3D7 erythrocytic growth, LDH absorbance, 72 h; at 2 µM; stronger effect = higher value.
For assay [5], the target named is Calcium-dependent protein kinase 1 (Plasmodium falciparum (isolate 3D7)) (UniProt P62344). Description: PfCDPK1 kinase inhibitors, biochemical, TCAMS library (AID 1159585; cut-off not given, nearly all actives have IC50 up to about 0.98 µM;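 also: inhibitors leave more ATP so luminescence rises with inhibition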). The settings on record: recombinant PfCDPK1, Kinase-Glo ATP depletion luminescence. For orientation: In Kinase-Glo more light means more ATP remaining.
In assay [6] the target is Plasmodium falciparum protein kinase 6 (PK6, PF3D7_1337100) (UniProt Q8IDW1). Description: PfPK6 kinase inhibitors, biochemical, TCAMS library (AID 1159586). The settings on record: recombinant PfPK6, Kinase-Glo ATP depletion luminescence.
The target of assay [7] is Protein kinase 7 (PK7), Plasmodium falciparum 3D7 (PF3D7_0213400) (UniProt Q7YTF7). Description: inhibition of Plasmodium PK7 catalytic activity – biochemical, TCAMS antimalarial set, Kinase-Glo luminescence (AID 1159587). To be noted: recombinant PfPK7, Kinase-Glo ATP depletion luminescence.
Assay [8] deals with Calcium-dependent protein kinase 4 (Plasmodium falciparum (isolate 3D7)) (UniProt Q8IBS5). The assay can be described thus: PfCDPK4 kinase inhibitors, biochemical, TCAMS library (AID 1159588; cut-off not given, nearly all actives have IC50 up to about 0.91 µM). The settings on record: recombinant PfCDPK4, Kinase-Glo ATP depletion luminescence.

Unmarked numbers belong to inactive results. For some of these results: Potency and affinity values are given separately. Calls of active or inactive are those of the source. Unless noted, no rule for the calls is given here.

Chain of Calcium-dependent protein kinase 1 (Plasmodium falciparum (isolate 3D7)) (P62344 whole entry, looked up): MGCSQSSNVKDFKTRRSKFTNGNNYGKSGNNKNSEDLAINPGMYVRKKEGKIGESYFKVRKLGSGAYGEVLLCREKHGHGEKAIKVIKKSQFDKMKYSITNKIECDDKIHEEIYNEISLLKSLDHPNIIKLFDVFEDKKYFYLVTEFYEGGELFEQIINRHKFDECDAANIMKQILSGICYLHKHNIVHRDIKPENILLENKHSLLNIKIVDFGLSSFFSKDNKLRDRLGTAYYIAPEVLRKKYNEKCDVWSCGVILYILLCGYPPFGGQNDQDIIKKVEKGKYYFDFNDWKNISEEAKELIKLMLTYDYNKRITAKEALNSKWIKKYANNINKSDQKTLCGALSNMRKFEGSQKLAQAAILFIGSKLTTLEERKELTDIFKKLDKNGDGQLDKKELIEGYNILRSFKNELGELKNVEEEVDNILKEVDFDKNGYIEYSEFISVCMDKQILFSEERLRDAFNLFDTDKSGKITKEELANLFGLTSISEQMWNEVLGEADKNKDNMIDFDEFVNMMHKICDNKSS
Chain of Calcium-dependent protein kinase 4 (Plasmodium falciparum (isolate 3D7)) (Q8IBS5 whole entry, looked up): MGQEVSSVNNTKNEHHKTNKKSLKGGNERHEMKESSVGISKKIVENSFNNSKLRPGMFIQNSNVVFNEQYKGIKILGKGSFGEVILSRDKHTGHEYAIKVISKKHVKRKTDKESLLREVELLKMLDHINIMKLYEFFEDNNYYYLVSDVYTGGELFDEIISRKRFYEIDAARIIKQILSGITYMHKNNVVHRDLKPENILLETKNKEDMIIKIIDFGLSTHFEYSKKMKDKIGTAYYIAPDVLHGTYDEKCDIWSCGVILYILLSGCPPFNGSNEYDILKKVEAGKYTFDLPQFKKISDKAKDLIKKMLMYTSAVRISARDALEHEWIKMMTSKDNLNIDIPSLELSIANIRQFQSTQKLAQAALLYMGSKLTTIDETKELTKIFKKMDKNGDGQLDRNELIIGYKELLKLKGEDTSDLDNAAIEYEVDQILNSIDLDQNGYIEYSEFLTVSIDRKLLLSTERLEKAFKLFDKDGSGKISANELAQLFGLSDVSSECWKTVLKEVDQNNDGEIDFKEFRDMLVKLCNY
Chain of L-lactate dehydrogenase (Plasmodium falciparum (isolate CDC / Honduras)) (Q27743 whole entry, looked up): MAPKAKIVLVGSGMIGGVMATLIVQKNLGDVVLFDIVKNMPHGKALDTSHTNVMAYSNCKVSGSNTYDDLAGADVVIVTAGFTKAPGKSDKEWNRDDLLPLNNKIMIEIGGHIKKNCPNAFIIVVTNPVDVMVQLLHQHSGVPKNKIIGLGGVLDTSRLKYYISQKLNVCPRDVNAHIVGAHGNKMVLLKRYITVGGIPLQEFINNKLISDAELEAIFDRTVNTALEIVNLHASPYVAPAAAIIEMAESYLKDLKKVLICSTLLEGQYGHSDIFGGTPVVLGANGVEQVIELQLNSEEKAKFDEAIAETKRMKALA
Chain of Plasmodium falciparum protein kinase 6 (PK6, PF3D7_1337100) (Q8IDW1 1-305): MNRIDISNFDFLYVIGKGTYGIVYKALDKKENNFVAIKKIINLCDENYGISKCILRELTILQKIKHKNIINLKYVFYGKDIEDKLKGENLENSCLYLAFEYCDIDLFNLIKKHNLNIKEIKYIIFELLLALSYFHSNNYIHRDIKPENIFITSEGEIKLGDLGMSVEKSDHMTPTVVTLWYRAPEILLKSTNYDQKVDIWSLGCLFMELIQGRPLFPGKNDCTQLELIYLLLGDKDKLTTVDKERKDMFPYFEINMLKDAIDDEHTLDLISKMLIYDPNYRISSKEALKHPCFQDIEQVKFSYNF
Chain of Protein kinase 7 (PK7), Plasmodium falciparum 3D7 (PF3D7_0213400) (Q7YTF7 1-343): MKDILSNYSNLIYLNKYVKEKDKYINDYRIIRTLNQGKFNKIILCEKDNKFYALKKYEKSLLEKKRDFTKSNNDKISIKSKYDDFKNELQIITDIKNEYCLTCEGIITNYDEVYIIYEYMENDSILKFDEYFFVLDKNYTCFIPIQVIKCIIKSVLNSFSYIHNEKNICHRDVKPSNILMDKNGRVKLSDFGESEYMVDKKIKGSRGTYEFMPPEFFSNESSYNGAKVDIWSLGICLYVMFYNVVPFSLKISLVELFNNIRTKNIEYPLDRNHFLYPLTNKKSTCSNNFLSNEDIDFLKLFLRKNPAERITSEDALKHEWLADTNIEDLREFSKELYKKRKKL

For the molecule `Nc1cccc(CNCc2ccc(-c3cccc(-c4nc5ccccc5[nH]4)c3)cc2)c1`, the growth inhibition was 78% (active) in assay [1] and 103% (active) in assay [4]. The inhibition in assay [2] was 12%; in assay [3] it was 6%. For the same molecule, the result in assay [5], in assay [6], in assay [7] and in assay [8] was inactive.

With `O=C(Nc1ccc(C(=O)OCC2CCCCC2)cc1)N[C@@H](Cc1ccc(O)cc1)C(=O)NC1CCN(Cc2ccc(O)cc2)C1` (stereo not given in full), the growth inhibition in assay [1] is -4%; in assay [4] it was 91% (active). Moreover, the inhibition in assay [2] is 6%; in assay [3], -1%. For the same molecule, the outcome in assay [5], in assay [6], in assay [7] and in assay [8] was inactive.

Take `CCCc1cc(N2CCC(c3ccccc3)(N3CCCCC3)CC2)nc(Nc2ccc(OC)cc2)n1`: the growth inhibition is 28% in assay [1] and 81% (active) in assay [4]. In addition, the figures for the inhibition in assay [2] and in assay [3] were 13% and 1%, respectively. Moreover, the result in assay [5], in assay [6], in assay [7] and in assay [8] was inactive.

For `CN(C)CCC1CCCc2ccc(NC(=O)Nc3ccc(-c4ccncc4)c4ccccc34)cc21` (stereo not given), the growth inhibition is 27% in assay [1] and 89% (active) in assay [4]. For the same molecule, the inhibition in assay [2] was 34%; in assay [3], 6%. The result in assay [5], in assay [6], in assay [7] and in assay [8] was inactive.

Consider `O=C(Nc1ccc(N2CCN(Cc3ccccc3Cl)CC2)cc1)c1ccc([N+](=O)[O-])o1`, for which the growth inhibition in assay [1] is 67% (active); in assay [4] it was 91% (active). The inhibition in assay [2] was 100% (active); in assay [3], -4%. The result in assay [5], in assay [6], in assay [7] and in assay [8] was inactive.

With `CCN(CC)CCOc1c(Cl)cc(Cl)cc1CNCCCNc1cc(=O)c2ccccc2[nH]1`, the growth inhibition is 6% in assay [1] and 97% (active) in assay [4]. Further, the inhibition in assay [2] was 11%; in assay [3], -1%. The outcome in assay [5], in assay [6], in assay [7] and in assay [8] was inactive.

Consider `CCCn1c(SCC(=O)Nc2cc(Cl)ccc2Cl)n[nH]c1=O`, for which the results for the growth inhibition in assay [1] and in assay [4] were 53% (active) and 88% (active), respectively. Further, the figures for the inhibition in assay [2] and in assay [3] were -5% and -2%, respectively. Moreover, the result in assay [5], in assay [6], in assay [7] and in assay [8] was inactive.

Regarding `CC[C@H]1CN(Cc2ccccc2Br)CC[C@H]1CCCc1ccnc2ccc(O)cc12`, the growth inhibition was 2% in assay [1] and 86% (active) in assay [4]. The inhibition was 12% in assay [2] and -4% in assay [3]. The outcome in assay [5], in assay [6], in assay [7] and in assay [8] was inactive.

On to `Cc1cc(-c2ccc(CNCc3ccsc3)cc2)ccc1S(=O)(=O)NCCN1CCCC1`, for which the values for the growth inhibition in assay [1] and in assay [4] were 49% and 99% (active), respectively. The figures for the inhibition in assay [2] and in assay [3] were 57% (active) and -1%, respectively. Moreover, the result in assay [5], in assay [6], in assay [7] and in assay [8] was inactive.

Take `O=C(NCc1cccc2ccccc12)C(c1cc2ccccc2o1)N1CCN(C(c2ccccc2)c2ccccc2)CC1` (stereo not given): the growth inhibition in assay [1] is 90% (active); in assay [4] it was 99% (active). In addition, the inhibition in assay [2] is -3%; in assay [3], -2%. Further, the result in assay [5], in assay [6], in assay [7] and in assay [8] was inactive.

For the molecule `Cn1c(Cc2ccccc2)nnc1Sc1ccc(C#N)c([N+](=O)[O-])c1`, the growth inhibition in assay [1] is 29%; in assay [4], 93% (active). For the same molecule, the inhibition in assay [2] and in assay [3] was -5% throughout. The outcome in assay [5], in assay [6], in assay [7] and in assay [8] was inactive.

Regarding `CCCCC(=O)NC(c1cccs1)c1cc(Cl)c2cccnc2c1O` (stereo not given), the growth inhibition is 90% (active) in assay [1] and 93% (active) in assay [4]. In addition, the values for the inhibition in assay [2] and in assay [3] were 50% (active) and 1%, respectively. For the same molecule, the outcome in assay [5], in assay [6], in assay [7] and in assay [8] was inactive.

On to `CCN(CCNC(=O)Cn1c(C)cc2cc([N+](=O)[O-])ccc21)c1cccc(C)c1`, for which the growth inhibition in assay [1] was 95% (active); in assay [4] it was 97% (active). The inhibition is -3% in assay [2] and 6% in assay [3]. Further, the outcome in assay [5], in assay [6], in assay [7] and in assay [8] was inactive.

Take `O=C(NC1CCCCN(Cc2ccc3c(c2)OCCO3)C1)c1cc(-c2ccccc2F)cs1` (stereo not given): the growth inhibition in assay [1] was 19%; in assay [4], 92% (active). The inhibition in assay [2] was 8%; in assay [3], 1%. Besides, the result in assay [5], in assay [6], in assay [7] and in assay [8] was inactive.

For the molecule `O=C(Nc1ccc(Cl)c(Cl)c1)Nc1ccc2c(c1)CCNCC2`, the growth inhibition was 37% in assay [1] and 86% (active) in assay [4]. For the same molecule, the figures for the inhibition in assay [2] and in assay [3] were 13% and -1%, respectively. For the same molecule, the result in assay [5], in assay [6], in assay [7] and in assay [8] was inactive.

In the case of `CCCCNc1c(C(=O)OCC)c(C)nc2c1[nH]c1ccccc12`, the growth inhibition was 58% (active) in assay [1] and 100% (active) in assay [4]. For the same molecule, the inhibition in assay [2] was -3%; in assay [3], 3%. Besides, the result in assay [5], in assay [6], in assay [7] and in assay [8] was inactive.

In the case of `CC1CCN(CCNC(=O)c2ccc3c(=O)n(Cc4ccc(Cl)cc4)c(=S)[nH]c3c2)CC1`, the values for the growth inhibition in assay [1] and in assay [4] were 75% (active) and 101% (active), respectively. Moreover, the inhibition in assay [2] was 6%; in assay [3], 4%. The result in assay [5], in assay [6], in assay [7] and in assay [8] was inactive.

With `CS(=O)(=O)c1ccc(CCNCc2ccc(-c3ccc(CNC4CCN(Cc5ccccc5)CC4)cc3)nc2)cc1`, the values for the growth inhibition in assay [1] and in assay [4] were 100% (active) and 101% (active), respectively. Moreover, the inhibition was 32% in assay [2] and 3% in assay [3]. Moreover, the outcome in assay [5], in assay [6], in assay [7] and in assay [8] was inactive.

Regarding `CC1(C)CN2CCCC2c2cc(NC(=O)/C=C/c3ccccc3Cl)ccc21` (stereo not given), the growth inhibition is 76% (active) in assay [1] and 88% (active) in assay [4]. The inhibition in assay [2] is 20%; in assay [3], 0%. The result in assay [5], in assay [6], in assay [7] and in assay [8] was inactive.

`CC(C)N1CCC(N(Cc2ccc(-c3ccc(C(F)(F)F)cc3)cc2)C(=O)Cn2c(SCc3cccc(F)c3F)cc(=O)c3c2CCC3)CC1`: the values for the growth inhibition in assay [1] and in assay [4] were 42% and 88% (active), respectively. In addition, the inhibition in assay [2] is 44%; in assay [3], -6%. The result in assay [5], in assay [6], in assay [7] and in assay [8] was inactive.

The term inhibition denotes the drop in the measured response relative to a control, in per cent.

Source of the values: PubChem BioAssay.
